# PLK1 PBD inh: inhibitors of human PLK1 polo-box domain binding | AID 720504 | 360,000 compounds, 2.8% hits | Potency, µM, for inactives: max response, negative = inhibition, most hits filed as inhibitors | P53350 | Plk1 PBD binding of FITC phosphopeptide, fluorescence polarization; note: series mostly up to about 57 µM; % is set by controls: 0 for no effect and ±100 for the full control effect; nearly all actives have a fitted effect of over 65% in size
# JMJD2A Tudor: blocks the human JMJD2A Tudor domain; O75164; AlphaScreen JMJD2A-Tudor / H3K4me3 peptide binding; Potency, µM (doses to about 114 µM), without a hit: at the top dose activity change, negative = inhibition, most hits filed as inhibitors; 390,000 compounds, 4.4% hits; AID 504339; note: % is set by controls: 0 for no effect and ±100 for the full control effect; nearly all actives have a fitted effect of over 50% in size
# Sfp inh: Sfp phosphopantetheinyl transferase inhibition; Potency, µM, inactives show largest response in the series, negative = inhibition, hits mostly inhibitors; Biochemical Sfp PPTase activity, qHTS; 310,000 compounds, 3.5% hits; Q9F4F7;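 note: the enzyme is Sfp with the accession as filed and its product quenches rhodamine fluorescence; 0% = enzyme reaction without inhibitor and -100% = no enzyme wells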
#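 With Hepes-Na pH 7.6 buffer containing 10 mM MgCl2, Sfp (15 nM) modified BHQ-2-YbbR (12.5 uM) using rhodamine-CoA (5 uM). Two reads 30 minutes apart at 525/598 nm yielded each well's rate.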
# G9a block: blocks human histone lysine methyltransferase G9a; 350,000 compounds, 8.8% hits; Q96KQ7; Potency, µM (highest dose often 102 µM), for the others: top-dose activity, negative = inhibition, most hits filed as inhibitors; AID 504332; G9a H3K9 monomethylation, AlphaScreen, 2 h; note: % is set by controls: 0 for no effect and ±100 for the full control effect; nearly all actives have a fitted effect of over 75% in size
#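 Enzyme 20 nM + cpd, 15 min RT; add b-H3K9 pep 500 nM / SAM 20 uM; 2 h RT; anti-H3K9me1 Ab 0.5 ug/mL + SA donor / anti-rabbit acceptor beads 20 ug/mL each, 10 min; AlphaScreen read.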
# HP1b binding inh: HP1-beta chromodomain-methylated histone interaction inhibition; P83916; AlphaScreen HP1-beta / biotin-H3K9me3 peptide binding; Potency, µM (series often up to 114 µM), for the others: at the top dose activity change, negative = inhibition, usual class: inhibitors; 390,000 compounds, 0.56% hits; note: nearly all actives have a fitted effect of over 70% in size
#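 AlphaScreen: HP1-beta (50 nM) preformed 30 min with biotin-H3(1-18)K9me3 peptide (50 nM) in PBS pH 7.4, 0.01% Tween-20. Compound added for 30 min at RT, then streptavidin donor/nickel chelate acceptor beads (10 ug/mL) for 30 min.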
# BAZ2B inh: blocks human BAZ2B | Q9UIF8 | AlphaScreen BAZ2B-H3K14Ac peptide displacement | Potency, µM (series often up to 114 µM), without a hit: at the top dose activity change, negative = inhibition, usual class: inhibitors | 360,000 compounds, 4.4% hits | AID 504333; note: % is set by controls: 0 for no effect and ±100 for the full control effect; nearly all actives have a fitted effect of over 60% in size
#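 Compounds, titrated to a top concentration of 110 uM, were incubated 30 min at room temperature with preformed BAZ2B/acetyl-K14 H3 peptide complex (50 nM each). Proximity signal was measured by AlphaScreen after 20 min with beads.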
# The depositor's hits bear a star; ? = inconclusive; nt = no result shown; [ ] = dose if it differs, or a comment. Shown are actives, neighbours in structure and some others; about 12% of the full set was active somewhere. Calls come from the whole dose curve; as a rule, active = well fitted curve in the direction sought with a large enough effect; inconclusive = small, poorly fitted or top-dose-only effect, or another doubt; inactive = no such curve, though single readings can be large; an effect the other way counts as inactive or inconclusive. Potency is the fitted concentration of half-maximal effect.
SMILES,PLK1 PBD inh,JMJD2A Tudor,Sfp inh,G9a block,HP1b binding inh,BAZ2B inh
CN(C(=O)COc1ncnc2ccccc12)C1CCCCC1,-15%,-16%,nt,nt,43%,nt
Cc1noc(C)c1C(=O)N1CCC2(CC1)CN(c1ccccn1)C2,nt,nt,5%,3%[12.7 µM],nt,nt
COC(=O)c1c(NS(C)(=O)=O)sc2c1CCCC2,?,-20%,18µM*,?,34%,-6%
Cn1c(=O)c2c(n(Cc3ccccc3)c1=O)NC(=O)C2CC(=O)O (stereo unspecified),-11%,-6%,1%,45µM*,50%,-4%
CCOc1cccc(CNn2cnnc2)c1OCc1ccccc1Cl,-15%,-15%,19%,11%[59 µM],20%,-3%
O=C(NCc1ccco1)/C(=C\c1ccco1)NC(=O)c1ccc(Br)o1,1%,2%,89µM*,-12%[12.7 µM],27%,-29%
Cc1cc(C)cc(OCC(=O)N(C)CC(=O)Nc2ccc(N3CCOCC3)cc2)c1,-6%,-6%,nt,35µM*,24%,5%
CNc1ccc(/C=C/C(=O)c2ccc(C)cc2)cc1[N+](=O)[O-],-3%,?,1%,?,?,?
CCN1CCN(c2ccc(NC(=O)COc3ccccc3Cl)cc2)CC1,-9%,-18%,5%,-26%,16%,-2%
CCOc1ccc(CCNC(=O)c2nccnc2C(=O)O)cc1OCC,1%,-2%,-10%,50µM*,20%,?
O=C1NC(=O)[C@@H]2C3c4ccccc4C=CN3[C@H](C(=O)c3cccs3)[C@H]12 (stereo partly specified),nt,nt,79µM*,10µM*,nt,-6%
O=C(CSCc1cnn(-c2ccccc2)c1-n1cccc1)N1CCN(Cc2ccccc2)CC1,2%,?,-5%,40µM*,-15%,?
Cc1cccc(OCc2n[nH]c(=S)n2Cc2ccccc2)c1,?,?,11%,18µM*,-11%,-26%
C/C(=N\NC(=O)c1cc2ccccc2cc1O)c1ccccn1,?,18µM*,13%,nt,20%[57 µM],10µM*
Cc1ccc2c(c1)NC(=O)C(CC(=O)NCCCN1CCCCC1)O2 (stereo unspecified),-7%,-20%,0%,-26%,28%,5%
O=[N+]([O-])c1ccc(Cl)cc1Sc1cccc2cccnc12,-8%,-7%,16%,-4%[59 µM],7%,-6%
Cc1ccnc(SCC(=O)N2CCc3ccccc32)n1,0%,-3%,14%,18%,25%,-9%
Fc1ccc(/C=N/n2c(C3CCCCC3)n[nH]c2=S)cc1,?,56µM*,?,7.1µM*,?,-38%
COc1cccc(/C=C2/SC(=O)N(CC(=O)N3CCc4ccccc4C3)C2=O)c1OCC(=O)O,-16%,-5%,56µM*,-35%[59 µM],42%,1%
Cc1ccc(S(=O)(=O)N2CCN(C(=O)c3sccc3C)CC2)cc1,-27%,-4%,nt,?,19%,?
Cc1cccc(-n2cnc3cc([N+](=O)[O-])ccc32)c1,17µM*,-21%,-27%,11µM*,-24%,?
Cc1ccccc1OCC(=O)N/N=C/c1ccccn1,30µM*,-35%,-54%,-26%,-10%,-39%
CC(C)Oc1ccc(C(=O)CCN2CCOCC2)cc1,?,3%,nt,nt,56%,nt
Cc1[nH]c2ccccc2c1N=Nc1ccc(F)cc1,-14%,89µM*,20%,40µM*,?,32µM*
Cc1ccc(C2CC(=O)Oc3ccc(O)cc32)cc1 (stereo unspecified),nt,nt,?,11µM*,nt,nt
SMILES,PLK1 PBD inh,JMJD2A Tudor,Sfp inh,G9a block,HP1b binding inh,BAZ2B inh
Cn1ccnc1CC(O)(c1ccccc1)c1ccccc1,-12%,-21%,18%,20%,29%,5%
O=C(NCCN1CCOCC1)NC1(C(F)(F)F)Oc2ccc(Cl)cc2O1 (stereo unspecified),-21%,40µM*,-34%,10µM*,34%,2%
O=C(CNc1ccc2ccccc2c1)N/N=C/c1ccc([N+](=O)[O-])o1,-4%,-19%,7%,2.5µM*,5%,-30%
Cc1ccc(CCNC(=O)CCc2nc3ccccc3[nH]2)cc1,-4%,-14%,4%,-4%[59 µM],44%,-31%
COc1ccc(OCCN(C)CC(=O)Nc2ccccc2SC)cc1,1%,11%,9%,2%,36%,6%
CCOc1ccc(C2C=C(c3cccc(OC)c3)Nc3nnnn32)cc1 (stereo unspecified),nt,-11%,nt,6%[59 µM],6%,-11%
CCOC(=O)c1cc(CC)sc1NC(=O)CN1C(=O)C(=O)N(CC(C)C)C1=O,-9%,-30%,nt,-31%,39%,6%
Cc1ccc(NCC(=O)N2CCN(S(=O)(=O)c3ccccc3)CC2)cc1F,-1%,-19%,nt,?,12%,-22%
COc1ccc(OC)c(NC(=O)c2c(NCc3ccc(N(C)C)cc3)sc3c2CCCC3)c1,nt,11µM*,nt,13µM*,-25%,11µM*
CC(=O)OCCC(NS(=O)(=O)OCC(Cl)(Cl)Cl)c1ccccc1 (stereo unspecified),-16%,-26%,1%,-25%,63%,2%
CCc1cc(-c2n[nH]c(C)c2-c2nc3ccccc3n2C)c(O)c(CN2CCN(C)CC2)c1O,-10%,?,-5%,45µM*,-22%,?
COC(=O)[C@H](CCSC)NC(=O)c1cc2c(cn1)[nH]c1ccccc12,3µM*,?,8.9µM*,1.8µM*,?,-34%
COc1ccccc1C(=O)Nc1nnc(SCC(=O)NC2CCCC2)s1,-13%,-7%,11%,-2%,21%,12%
C(=C\c1ccccc1)/CN1CCN(C(c2cc3ccccc3o2)c2nnnn2Cc2ccccc2)CC1 (stereo unspecified),-3%,nt,nt,nt,nt,nt
COc1cc2c(cc1OC)C(C(=O)Nc1ccccn1)C(c1cccnc1)N(C)C2=O (stereo unspecified),-12%,-12%[57.1 µM],16%,nt,81%,79µM*
OCCCN1CCN(CCOc2ccccc2-c2ccccc2)CC1,-7%,-20%,1%,22%[59 µM],38%,3%
CCCC[n+]1c(C)sc2cc(OC)ccc21,-26%,16µM*,6.3µM*,?,50%,-36%
COC(=O)c1ccccc1NC(=S)NC(NC(=O)c1ccccc1[N+](=O)[O-])C(Cl)(Cl)Cl (stereo unspecified),27µM*,-20%[57.1 µM],-2%,3.5µM*,1%,1%
CCOC(=O)CSc1nnc(NCC(=O)OC)c(=O)[nH]1,?,-16%,56µM*,?,7%,11%

# Screens deposited in PubChem BioAssay by National Center for Advancing Translational Sciences (NCATS).
